Measurements taken from PubChem BioAssay (NCATS).
Inconclusive results are not listed. Calls of active or inactive are those of the source. The call rests on the fitted dose curve; in most records, active means well fitted curve in the direction sought with a large enough effect; inconclusive means small, poorly fitted or top-dose-only effect, or another doubt; inactive means no such curve, though single readings can be large; an effect the other way counts as inactive or inconclusive.

What was measured:
HaCat [1] = assay: Cytotoxic Profiling of Annotated Libraries Using Quantitative High-Throughput Screening (AID 1296008); settings: Five cell lines viability, CellTiter-Glo ATP luminescence, 48-72 h; max response: active compounds read low; further: nearly all actives have a fitted effect of over 60% in size
Outline: (§1)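 Cells exposed to compounds for 48 or 72 hr at 37 degrees Celsius. Viability read as ATP-coupled luminescence with CellTiter-Glo after 10 min at room temperature.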

MCC-13 = assay: qHTS assay to identify novel small-molecules to repurpose for Merkel cell carcinoma treatment (AID 1296009); settings: MCC and control cell lines, CellTiter-Glo viability, 72 h; series mostly up to 46 µM; further: nearly all actives have a fitted effect of over 60% in size
Outline: (§2)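 CellTiter-Glo luminescence after 72 hr compound exposure at 37 degree celsius gave cell viability. Libraries NPC and MIPE were run as 8- and 11-point dose responses; RLUs normalized to DMSO (negative) and no-cell (cytotoxicity) controls.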

MCC-26 = assay: as above; settings: MCC and control cell lines, CellTiter-Glo viability, 72 h; series mostly up to 46 µM
Outline: as §2

MKL-1 = assay: as above; settings: MCC and control cell lines, CellTiter-Glo viability, 72 h; series mostly up to 46 µM
Outline: as §2

MKL-2 = assay: as above; settings: MCC and control cell lines, CellTiter-Glo viability, 72 h; series mostly up to 46 µM
Outline: as §2

CAOV3 = assay: Primary qHTS to identify gynecologic anti-cancer compounds using libraries of approved drugs and bioactive compounds (AID 1345084); settings: Gynecologic cancer cell panel viability, ATPlite luminescence, 48 h; series mostly up to 57.5 µM; further: nearly all actives have a fitted effect of over 55% in size
Outline: (§3)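 ATP-based viability (ATPlite), 1,000 cells/well, 16 h pre-incubation, 48 h compound at 37 C, 5% CO2, 15 min RT before read.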

Es-2 = assay: as above; settings: Gynecologic cancer cell panel viability, ATPlite luminescence, 48 h; series mostly up to 57.5 µM
Outline: as §3

JEG-3 = assay: as above; settings: Gynecologic cancer cell panel viability, ATPlite luminescence, 48 h; series mostly up to 57.5 µM
Outline: as §3

KB-3-1 = assay: Cytotoxic Profiling of Annotated Libraries Using Quantitative High-Throughput Screening (AID 1296008); settings: Five cell lines viability, CellTiter-Glo ATP luminescence, 48-72 h; max response: active compounds read low; further: nearly all actives have a fitted effect of over 60% in size
Outline: as §1

NIH3T3 [2] = assay: as above; settings: Five cell lines viability, CellTiter-Glo ATP luminescence, 48-72 h; max response: active compounds read low
Outline: as §1

UISO = assay: qHTS assay to identify novel small-molecules to repurpose for Merkel cell carcinoma treatment (AID 1296009); settings: MCC and control cell lines, CellTiter-Glo viability, 72 h; series mostly up to 46 µM; further: nearly all actives have a fitted effect of over 60% in size
Outline: as §2

WaGa = assay: as above; settings: MCC and control cell lines, CellTiter-Glo viability, 72 h; series mostly up to 46 µM
Outline: as §2

C33A = assay: Primary qHTS to identify gynecologic anti-cancer compounds using libraries of approved drugs and bioactive compounds (AID 1345084); settings: Gynecologic cancer cell panel viability, ATPlite luminescence, 48 h; series mostly up to 57.5 µM; further: nearly all actives have a fitted effect of over 55% in size
Outline: as §3

CASKI = assay: as above; settings: Gynecologic cancer cell panel viability, ATPlite luminescence, 48 h; series mostly up to 57.5 µM
Outline: as §3

HeLa = assay: as above; settings: Gynecologic cancer cell panel viability, ATPlite luminescence, 48 h; series mostly up to 57.5 µM
Outline: as §3

Hek293T [3] = assay: as above; settings: Gynecologic cancer cell panel viability, ATPlite luminescence, 48 h, control line for the selectivity index; series mostly up to 57.5 µM
Outline: as §3

CRL-7250 = normal cell line; assay: qHTS assay to identify novel small-molecules to repurpose for Merkel cell carcinoma treatment (AID 1296009); settings: MCC and control cell lines, CellTiter-Glo viability, 72 h; at 44.8 µM (top of the series) unless noted; further: nearly all actives have a fitted effect of over 60% in size
Outline: as §2

NIH3T3 [4] = assay: as above; settings: MCC and control cell lines, CellTiter-Glo viability, 72 h; at 44.8 µM (top of the series) unless noted
Outline: as §2

HACAT [5] = assay: as above; settings: MCC and control cell lines, CellTiter-Glo viability, 72 h; at 44.8 µM (top of the series) unless noted
Outline: as §2

HEK293T [6] = assay: as above; settings: MCC and control cell lines, CellTiter-Glo viability, 72 h; at 44.8 µM (top of the series) unless noted
Outline: as §2
On the % scale 0 is the no-effect control and ±100 the full control effect; potency means the concentration at half of the fitted maximal effect.

CC1(N2CCC(n3c([C@@H]4CCCNC4)nc4ccccc43)CC2)CCCCCCC1
inactive: max response (HaCat [1]) -28.8% | Potency (MCC-13) | Potency (MCC-26)
active: Potency (MKL-1) 23.5 µM | Potency (MKL-2) 13.2 µM | Potency (CAOV3) 8.91 µM | Potency (Es-2) 22.4 µM | Potency (JEG-3) 11.2 µM

CC(O)=C(C#N)C(=O)Nc1cc(Br)ccc1Br
inactive: outcome (KB-3-1) | max response (NIH3T3 [2]) -15.7% | Potency (MCC-13) | Potency (MCC-26) | Potency (MKL-1) | Potency (UISO) | Potency (WaGa)

c1cc2ccc3cccc4ccc(c1)c2c34
inactive: max response (KB-3-1) -15.2% | max response (NIH3T3 [2]) -19.4% | Potency (MCC-13) | Potency (MCC-26) | Potency (MKL-1) | Potency (MKL-2) | Potency (UISO) | Potency (WaGa) | Potency (C33A) | Potency (CAOV3) | Potency (CASKI) | Potency (Es-2) | Potency (HeLa) | Potency (Hek293T [3]) | Potency (JEG-3)

O=[N+]([O-])c1ncc[nH]1
inactive: max response (HaCat [1]) -7.46% | max response (NIH3T3 [2]) -0.757% | Potency (MCC-13) | Potency (MCC-26) | Potency (MKL-1) | Potency (MKL-2) | Potency (UISO) | Potency (WaGa)

CC=C(C)C(=O)O[C@H]1C(C)=C2[C@@H]3OC(=O)[C@@](C)(O)[C@@]3(O)[C@@H](OC(=O)CCC)C[C@](C)(OC(C)=O)[C@@H]2[C@@H]1OC(=O)CCCCCCC
active: Potency (HaCat [1]) 8.33 µM | Potency (NIH3T3 [2]) 0.0187 µM | Potency (MCC-13) 1.87 µM | Potency (MCC-26) 1.32 µM | Potency (MKL-1) 11.8 µM | Potency (MKL-2) 3.72 µM | Potency (UISO) 0.235 µM | Potency (WaGa) 1.66 µM

Nc1ccc(Sc2ccc(N)cc2)cc1
inactive: max response (KB-3-1) -8.88% | max response (NIH3T3 [2]) -12.3% | Potency (MCC-13) | Potency (MCC-26) | Potency (MKL-1) | Potency (MKL-2) | Potency (UISO) | Potency (WaGa) | Potency (C33A) | Potency (CAOV3) | Potency (CASKI) | Potency (Es-2) | Potency (HeLa) | Potency (Hek293T [3]) | Potency (JEG-3)

CC(C)(C)c1cc(C=C(C#N)C#N)cc(Br)c1O
inactive: max response (HaCat [1]) 3.48% | outcome (NIH3T3 [2]) | outcome (CRL-7250) | Potency (MCC-13) | Potency (MCC-26) | Potency (MKL-1) | Potency (MKL-2) | outcome (NIH3T3 [4]) | Potency (UISO) | Potency (WaGa)

Fc1cc(Br)ccc1CBr
inactive: outcome (HaCat [1]) | outcome (NIH3T3 [2]) | outcome (HACAT [5]) | Potency (MCC-13) | Potency (MCC-26) | Potency (MKL-1) | Potency (MKL-2) | outcome (NIH3T3 [4]) | Potency (UISO) | Potency (WaGa) | Potency (C33A) | Potency (CAOV3) | Potency (CASKI) | Potency (Es-2) | Potency (HeLa) | Potency (Hek293T [3]) | Potency (JEG-3)

C[C@]12CC[C@@H]3[C@@H](CCC4=CC(=O)CC[C@@H]43)[C@@H]1CC[C@@H]2OC(=O)CCc1ccccc1
inactive: max response (HaCat [1]) -22.8% | max response (NIH3T3 [2]) -6.38% | outcome (HEK293T [6]) | Potency (MCC-13) | Potency (MCC-26) | Potency (MKL-1) | Potency (MKL-2) | Potency (UISO) | Potency (WaGa)
